Measurements: PubChem BioAssay (NCATS)
Inconclusive results are not listed. The source made the active and inactive calls. The call rests on the fitted dose curve; in most records, active means well fitted inhibition curve with a large enough effect; inconclusive means small, poorly fitted or top-dose-only effect; inactive means flat fitted curve, though single readings scatter.

Legend:
Test in all cases: qHTS profiling for inhibitors of Plasmodium falciparum proliferation (AID 504749); further: nearly all actives have a fitted effect of over 60% in size
3D7 = conditions: P. falciparum in erythrocytes, SYBR Green DNA, 72 h; series mostly up to 12.8 µM
Summary of the method: (§1)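 Infected RBCs, 0.3% parasitemia/2.5% Hct final; cpd 72 h, 37 C, 5% CO2; lysis buffer with saponin/triton/SYBR Green I, o/n RT dark; FI 485/535; norm. to artemisinin (0.29 uM) and DMSO.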

AS120 = conditions: P. falciparum in erythrocytes, SYBR Green DNA, 72 h; series mostly up to 28.7 µM
Summary of the method: as §1

ATS189 = conditions: P. falciparum in erythrocytes, SYBR Green DNA, 72 h; series mostly up to 12.8 µM
Summary of the method: as §1

CP185 = conditions: P. falciparum in erythrocytes, SYBR Green DNA, 72 h; series mostly up to 12.8 µM
Summary of the method: as §1

CP194 = conditions: P. falciparum in erythrocytes, SYBR Green DNA, 72 h; series mostly up to 12.8 µM
Summary of the method: as §1

CP238 = conditions: P. falciparum in erythrocytes, SYBR Green DNA, 72 h; series mostly up to 12.8 µM
Summary of the method: as §1

CP247 = conditions: P. falciparum in erythrocytes, SYBR Green DNA, 72 h; series mostly up to 12.8 µM
Summary of the method: as §1

CP265 = conditions: P. falciparum in erythrocytes, SYBR Green DNA, 72 h; series mostly up to 12.8 µM
Summary of the method: as §1

CP269 = conditions: P. falciparum in erythrocytes, SYBR Green DNA, 72 h; series mostly up to 12.8 µM
Summary of the method: as §1

CP286 = conditions: P. falciparum in erythrocytes, SYBR Green DNA, 72 h; series mostly up to 12.8 µM
Summary of the method: as §1

CP291 = conditions: P. falciparum in erythrocytes, SYBR Green DNA, 72 h; series mostly up to 12.8 µM
Summary of the method: as §1

CP305 = conditions: P. falciparum in erythrocytes, SYBR Green DNA, 72 h; series mostly up to 12.8 µM
Summary of the method: as §1

DFO2036 = conditions: P. falciparum in erythrocytes, SYBR Green DNA, 72 h; series mostly up to 12.8 µM
Summary of the method: as §1

DIV30 = conditions: P. falciparum in erythrocytes, SYBR Green DNA, 72 h; series mostly up to 12.8 µM
Summary of the method: as §1

ECU = conditions: P. falciparum in erythrocytes, SYBR Green DNA, 72 h; series mostly up to 12.8 µM
Summary of the method: as §1

HB3 = conditions: P. falciparum in erythrocytes, SYBR Green DNA, 72 h; series mostly up to 12.8 µM
Summary of the method: as §1

P94_40 = conditions: P. falciparum in erythrocytes, SYBR Green DNA, 72 h; series mostly up to 12.8 µM
Summary of the method: as §1

PAD = conditions: P. falciparum in erythrocytes, SYBR Green DNA, 72 h; series mostly up to 12.8 µM
Summary of the method: as §1

PC26 = conditions: P. falciparum in erythrocytes, SYBR Green DNA, 72 h; series mostly up to 12.8 µM
Summary of the method: as §1

TAB113 = conditions: P. falciparum in erythrocytes, SYBR Green DNA, 72 h; series mostly up to 12.8 µM
Summary of the method: as §1

Measured: Potency

C[C@@H]1CCC[C@H](C)N1NC(=O)c1ccc(Cl)c(S(N)(=O)=O)c1
inactive: 3D7 | AS120 | ATS189 | CP185 | CP194 | CP238 | CP247 | CP265 | CP269 | CP286 | CP291 | CP305 | DFO2036 | DIV30 | ECU | HB3 | P94_40 | PAD | PC26 | TAB113

C[N+](C)(C)CC(O)CC(=O)O (stereo not given)
inactive: 3D7 | AS120 | ATS189 | CP185 | CP194 | CP238 | CP247 | CP265 | CP269 | CP286 | CP291 | CP305 | DFO2036 | DIV30 | ECU | HB3 | P94_40 | PAD | PC26 | TAB113

CN(C)CC/C=C1\c2ccccc2CSc2ccccc21
inactive: 3D7 | CP286 | DFO2036 | ECU | HB3 | PAD

CN1CCCC[C@@H]1CCN1c2ccccc2Sc2ccc(S(C)=O)cc21 (stereo not given in full)
inactive: 3D7 | AS120 | ATS189 | CP185 | CP194 | CP238 | CP247 | CP265 | CP269 | CP286 | CP291 | CP305 | DFO2036 | DIV30 | ECU | HB3 | P94_40 | PAD | PC26 | TAB113

CN1[C@@H]2CC[C@H]1CC(OC(=O)[C@@H](O)c1ccccc1)C2 (stereo not given in full)
inactive: 3D7 | AS120 | ATS189 | CP185 | CP194 | CP238 | CP247 | CP265 | CP269 | CP286 | CP291 | CP305 | DFO2036 | DIV30 | ECU | HB3 | P94_40 | PAD | PC26 | TAB113

CC[C@@]12CCCN3CCc4c(n(c5ccccc45)C(=O)C1)[C@H]32
inactive: 3D7 | AS120 | ATS189 | CP185 | CP194 | CP238 | CP247 | CP265 | CP269 | CP286 | CP291 | CP305 | DFO2036 | DIV30 | ECU | HB3 | P94_40 | PAD | PC26 | TAB113

CCCN(CCC)C(=O)[C@@H](CCC(=O)O)NC(=O)c1ccccc1
inactive: 3D7 | AS120 | ATS189 | CP185 | CP194 | CP238 | CP247 | CP265 | CP269 | CP286 | CP291 | CP305 | DFO2036 | DIV30 | ECU | HB3 | P94_40 | PAD | PC26 | TAB113

N[C@@H](CO)C(=O)NNCc1ccc(O)c(O)c1O
inactive: 3D7 | AS120 | ATS189 | CP185 | CP194 | CP238 | CP247 | CP265 | CP269 | CP286 | CP291 | CP305 | DFO2036 | DIV30 | ECU | HB3 | P94_40 | PAD | PC26 | TAB113

CC[C@]1(C)CC(=O)NC1=O
inactive: 3D7 | AS120 | ATS189 | CP185 | CP194 | CP238 | CP247 | CP265 | CP269 | CP286 | CP291 | CP305 | DFO2036 | DIV30 | ECU | HB3 | P94_40 | PAD | PC26 | TAB113

CN(C)[C@@H]1C(=O)C(C(N)=O)=C(O)[C@]2(O)C(=O)C3=C(O)c4c(O)ccc(Cl)c4[C@H](O)[C@H]3C[C@@H]12
inactive: AS120 | ATS189 | CP185 | CP194 | CP238 | CP247 | CP265 | CP269 | CP291 | CP305 | DIV30 | P94_40 | PC26 | TAB113
